Results filed as inconclusive are left out. A number with no mark means an inactive call. Activity calls are given as the source filed them. Calls follow the shape of the dose curve; as a rule, active = well fitted inhibition curve with a large enough effect; inconclusive = small, poorly fitted or top-dose-only effect; inactive = flat fitted curve, though single readings scatter.
system: CP268; assay: qHTS profiling for inhibitors of Plasmodium falciparum proliferation (AID 504749); also: nearly all actives have a fitted effect of over 60% in size;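 as to activity, negative = inhibition: 0% = DMSO vehicle and full inhibition = artemisinin control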; conditions: P. falciparum in erythrocytes, SYBR Green DNA, 72 h; series mostly up to 28.7 µM; activity, negative = inhibition: at the top concentration
How it was run: (§1)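 In a 72 h erythrocytic culture (37 C, humidified, 5% CO2) at 2.5% hematocrit and 0.3% starting parasitemia, compounds were tested; SYBR Green I in detergent lysis buffer stained parasite DNA overnight.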
Potency is read from the fitted curve at half-maximal effect.

| Structure (SMILES) | activity, negative = inhibition | Potency |
| --- | --- | --- |
| COC(=O)Nc1nc2ccc(C(=O)c3cccs3)cc2[nH]1 | -1.37% |  |
| Clc1ccccc1C(c1ccccc1)(c1ccccc1)n1ccnc1 |  | 2.28 µM (active) |
| Cc1cn([C@H]2C=C[C@@H](CO)O2)c(=O)[nH]c1=O | -1.35% |  |
| CCOC(=O)c1ncn2c1CN(C)C(=O)c1cc(F)ccc1-2 | 0.717% |  |
| CCC1(c2ccccc2)C(=O)NCNC1=O | 0.222% |  |
| CC#C[C@]1(O)CC[C@H]2[C@@H]3CCC4=CC(=O)CCC4=C3[C@@H](c3ccc(N(C)C)cc3)C[C@@]21C |  | 16.9 µM (active) |
| O=C1c2c(O)ccc(O)c2C(=O)c2c(NCCNCCO)ccc(NCCNCCO)c21 |  | 7.21 µM (active) |
| O=C(c1ccc(OCCN2CCCCC2)cc1)c1c(-c2ccc(O)cc2)sc2cc(O)ccc12 |  | 10.7 µM (active) |
| CN(Cc1cnc2nc(N)nc(N)c2n1)c1ccc(C(=O)N[C@@H](CCC(=O)O)C(=O)O)cc1 | 4.52% |  |
| CC(C)NCC(O)COc1ccc(CCOCC2CC2)cc1 (centres undefined) | -6.06% |  |
| Nc1nc2c(ncn2COC(CO)CO)c(=O)[nH]1 | -3.84% [at 12.8 µM] |  |
| COc1ccc(CCN(C)CCCC(C#N)(c2ccc(OC)c(OC)c2)C(C)C)cc1OC (centres undefined) | 1.64% |  |
| O=C(Nc1ccc([N+](=O)[O-])cc1Cl)c1cc(Cl)ccc1O |  | 1.9 µM (active) |
| Clc1ccc2c(c1)C(N1CCNCC1)=Nc1ccccc1O2 | -13.6% |  |
| OCCN1CCN(CCCN2c3ccccc3Sc3ccc(C(F)(F)F)cc32)CC1 |  | 13.5 µM (active) |
| COc1nc(C)nc(Cl)c1NC1=NCCN1 | -1.96% [at 12.8 µM] |  |
| CC(C)(Oc1ccc(C2CC2(Cl)Cl)cc1)C(=O)O (centres undefined) | -4.03% |  |
| NC12CC3CC(CC(C3)C1)C2 | 5.17% |  |
| CC12CC3CC(C)(C1)CC(N)(C3)C2 | 0.419% |  |
| CN(C)CCCN1c2ccccc2CCc2ccc(Cl)cc21 | -22.7% |  |
| CC(C)NCC(O)c1ccc(O)c(O)c1 (centres undefined) | 0.204% |  |
| CNCCCC12CCC(c3ccccc31)c1ccccc12 | -22% |  |
| CC(=O)OCC(CCn1cnc2cnc(N)nc21)COC(C)=O | 0.438% |  |

system: CP269; assay: as above; conditions: P. falciparum in erythrocytes, SYBR Green DNA, 72 h; series mostly up to 28.7 µM; activity, negative = inhibition: at the top concentration
How it was run: as §1

| Structure (SMILES) | activity, negative = inhibition | Potency |
| --- | --- | --- |
| COC(=O)Nc1nc2ccc(C(=O)c3cccs3)cc2[nH]1 | -7.49% |  |
| Clc1ccccc1C(c1ccccc1)(c1ccccc1)n1ccnc1 |  | 0.907 µM (active) |
| Cc1cn([C@H]2C=C[C@@H](CO)O2)c(=O)[nH]c1=O | -0.931% |  |
| CCOC(=O)c1ncn2c1CN(C)C(=O)c1cc(F)ccc1-2 | -3.45% |  |
| CCC1(c2ccccc2)C(=O)NCNC1=O | 0.778% |  |
| CC#C[C@]1(O)CC[C@H]2[C@@H]3CCC4=CC(=O)CCC4=C3[C@@H](c3ccc(N(C)C)cc3)C[C@@]21C |  | 13.5 µM (active) |
| CN(C)CCOC(c1ccccc1)c1ccccc1 | 8.11% |  |
| O=C1c2c(O)ccc(O)c2C(=O)c2c(NCCNCCO)ccc(NCCNCCO)c21 |  | 7.21 µM (active) |
| CN(Cc1cnc2nc(N)nc(N)c2n1)c1ccc(C(=O)N[C@@H](CCC(=O)O)C(=O)O)cc1 | -9.57% |  |
| Nc1nc2c(ncn2COC(CO)CO)c(=O)[nH]1 | -3.08% [at 12.8 µM] |  |
| O=C(Nc1ccc([N+](=O)[O-])cc1Cl)c1cc(Cl)ccc1O |  | 1.2 µM (active) |
| Clc1ccc2c(c1)C(N1CCNCC1)=Nc1ccccc1O2 | -14.5% |  |
| OCCN1CCN(CCCN2c3ccccc3Sc3ccc(C(F)(F)F)cc32)CC1 |  | 6.01 µM (active) |
| Clc1ccc(C(c2ccccc2Cl)C(Cl)Cl)cc1 (centres undefined) | -18.2% |  |
| COc1nc(C)nc(Cl)c1NC1=NCCN1 | 6.32% [at 12.8 µM] |  |
| CC(COc1ccccc1)N(CCCl)Cc1ccccc1 (centres undefined) | -17.2% |  |
| CC(C)(Oc1ccc(C2CC2(Cl)Cl)cc1)C(=O)O (centres undefined) | -8.14% |  |
| NC12CC3CC(CC(C3)C1)C2 | -0.854% |  |
| CC12CC3CC(C)(C1)CC(N)(C3)C2 | -6.88% |  |
| CC(C)NCC(O)c1ccc(O)c(O)c1 (centres undefined) | -16.8% |  |
| CC(=O)OCC(CCn1cnc2cnc(N)nc21)COC(C)=O | 4.26% |  |
